Hits are enriched below; roughly 17% of the tested compounds scored in any of these assays.
DT40 TDP1 CPT: growth inhibition of DT40 Tdp1-/-;hTDP1 cells with camptothecin (screen for TDP1 inhibitors). chicken DT40 Tdp1-/-;hTDP1 cells + 20 nM CPT, ATP luminescence, 48 h. Potency, µM (highest dose often 46.2 µM), without a hit: at the top dose activity change, negative = growth inhibition, most hits filed as inhibitors. 420,000 compounds, 12% hits. AID 686979; further: on the % scale 0 is the no-effect control and ±100 the full control effect; nearly all actives have a fitted effect of over 55% in size
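Chicken DT40 Tdp1-/- cells stably complemented with human TDP1 were seeded at 400 cells/well in medium containing 20 nM camptothecin, exposed to pin-transferred compounds, and grown at 37 °C for at least 48 hr. Viability was read as ATP luminescence.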
TGFb inhibitor: inhibitors of TGF-b signaling | 410,000 compounds, 1.2% hits | Potency, µM (doses to about 46.1 µM), for the others: at the highest dose activity, negative = inhibition, hits mostly inhibitors | HepG2 CAGA-GFP TGF-b/SMAD3 reporter, GFP fluorescence, 18 h; TGF-beta stimulated, 500 pg/mL final; further: on the % scale 0 is the no-effect control and ±100 the full control effect; nearly all actives have a fitted effect of over 65% in size
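Cell-based qHTS in HEPG2 carrying a CAGA-GFP Smad reporter; compounds added before 500 pg/mL final TGF-beta, 18 h incubation at 37 degrees C, GFP fluorescence quantified per cell by imaging cytometry.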
DT40 TDP1 no CPT: qHTS for Inhibitors of human tyrosyl-DNA phosphodiesterase 1 (TDP1): qHTS in cells in absence of CPT | DT40 Tdp1-/- hTDP1 cells, no CPT, ATP luminescence, 48 h | Potency, µM (top dose mostly 46.2 µM), for inactives: top-dose activity change, negative = growth inhibition, most hits filed as inhibitors | 420,000 compounds, 15% hits | AID 686978, 2013; further: on the % scale 0 is the no-effect control and ±100 the full control effect; nearly all actives have a fitted effect of over 55% in size
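Camptothecin absent (DMSO only). Human TDP1-complemented DT40 knockout cells, 400 cells/well, 37 °C for minimum 48 hr; ATP measured via CellTiter-Glo, 30 min dark incubation, luminescence.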
HT1080 IDH1KD tx: kills HT-1080 cells with IDH1 knockdown; HT-1080 IDH1 knockdown viability, ATP luminescence, 48 h; Potency, µM (top dose mostly 46.1 µM), without a hit: at the top dose activity, negative = toxicity, usual class: cytotoxic; 360,000 compounds, 2% hits; AID 686971;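 further: 0% = DMSO wells and -100% = cell-free medium wells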
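CellTiter-Glo luminescence after 48 h compound exposure at 37 degrees C of IDH1-knockdown HT-1080 cells in 5% FBS RPMI. %Activity scaled between DMSO wells and cell-free media wells, with curves fitted and assigned curve classes.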
HT1080-NT tox: kills 2HG-producing HT-1080-NT fibrosarcoma cells; 360,000 compounds, 1.6% hits; HT-1080-NT fibrosarcoma viability, CellTiter-Glo ATP luminescence, 48 h; AID 686970; Potency, µM (doses to about 46.1 µM), for inactives: at the highest dose activity, negative = less viability, actives largely listed as cytotoxic;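 further: NT is the 2HG producing partner of a matched IDH1 knockdown line; 0% = DMSO-treated cells and -100% = media-only wells without cells; nearly all actives have a fitted effect of over 55% in size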
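Viability by CellTiter-Glo luminescence after 48 h compound exposure at 37C of HT-1080-NT cells (750/well, RPMI, 5% FBS). % activity scaled between DMSO wells and medium-only wells, then curve-fitted and categorized by curve class.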
HepG2 viability: HepG2 cytotoxicity, counter-screen for TGF-b inhibitors | 410,000 compounds, 0.76% hits | Potency, µM (titrated, usually from 46.1 µM), for the others: top-dose activity change, negative = cytotoxicity, usual class: cytotoxic | HepG2 CAGA-GFP viability, ATP luminescence, 18 h
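CellTiter-Glo luminescence gave cytotoxicity after 18 hours at 37 degrees C. The cells were HepG2 CAGA-GFP in 1% FBS DMEM, stimulated with 500 pg/mL TGF-beta after compound addition. %Activity was normalised to no-cell wells (complete cell-killing) and DMSO (no toxicity), and curves were fitted and classified.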
* hit, by the source's call; ? = inconclusive; · = no result shown; [ ] = another dose, or the depositor's remark. The call rests on the fitted dose curve; in most records, active means well fitted curve in the direction sought with a large enough effect; inconclusive means small, poorly fitted or top-dose-only effect, or another doubt; inactive means no such curve, though single readings can be large; an effect the other way counts as inactive or inconclusive. Potency means the concentration at half of the fitted maximal effect.

SMILES	DT40 TDP1 CPT	TGFb inhibitor	DT40 TDP1 no CPT	HT1080 IDH1KD tx	HT1080-NT tox	HepG2 viability
COC(=O)[C@@]1(Sc2ccc(C)cc2)CC(=O)N[C@@H]1c1ccc(Br)cc1	-24%	·	-29%	?	-21%	·
COc1ccc(Nc2nc(N)nc(CN3CCOCC3)n2)cc1	-30%	-4%	?	2%	5%	7%
COc1ccc(C(=O)c2sc(Nc3ccccc3)nc2N)cc1OC	?	13µM*	?	?	?	-13%
CCCC(=O)NC(c1cccs1)c1cc(Cl)c2cccnc2c1O (stereo unspecified)	5.2µM*	?	2.9µM*	?	-28%	-31%
CC(C)C[C@@H](C(=O)N[C@@H](C(=O)O)c1ccccc1)N1C(=O)N2CCc3c([nH]c4ccccc34)[C@@]2(C)C1=O	2%	10%	-14%	0%	1%	-2%
O=C(NCc1ccccn1)C(=O)Nc1cccc2ccccc12	4%	3%	-18%	9%	27%	2%
Cc1ccc(NC(=O)c2c(C)oc3ccc(O)c(CN4CCCCCC4)c23)c(C)c1	9.2µM*	?	6.5µM*	·	·	-31%
C=CCCC(=O)Nc1nc(C)c(-c2csc(Nc3cccc(OC)c3)n2)s1	16µM*	-28%	16µM*	-9%	-10%	-5%
CC(C)=CCC/C(C)=C/CO	3%	·	1%	·	·	·
CCC1C(=O)NCCN1Cc1ccc2c(c1)CN(Cc1cccc(OC)c1OC)CCO2 (stereo unspecified)	0.73µM*	·	-19%	·	·	·
CCCCCCCCCCCCOC(=O)N1CCN(/[N+]([O-])=N/Oc2ccc([N+](=O)[O-])cc2[N+](C)=O)CC1	·	-2%	·	·	·	-42%
Cc1ccc(NC(=O)CSC2=Nc3ccccc3C3=NC(Cc4ccccc4)C(=O)N23)cc1C (stereo unspecified)	9.2µM*	7%	13µM*	·	·	-18%
Cc1cccc(-c2noc(CCC(=O)NCc3ccco3)n2)c1	?	19%	-16%	-6%	?	-11%
N#Cc1c(NC(=O)C2CC(c3c(F)cccc3Cl)=NO2)sc2c1CCC2 (stereo unspecified)	?	?	0.21µM*	9%	2%	-4%
NC(CCc1ccccc1)c1csc(Nc2ccccn2)n1 (stereo unspecified)	?	?	?	16µM*	?	-60%
Cc1cccc(CN2CCN(C(=O)c3ccccc3F)CC2)c1	-8%	-3%	-4%	24%	22%	15%
COc1ccccc1N1Cc2ccccc2C1	26µM*	0%	16µM*	0%	-3%	-52%
O=C(NCCN1CCCC(O)C1)c1cc(COc2cccc(C(F)(F)F)c2)on1 (stereo unspecified)	-26%	-10%	?	5%	-15%	-25%
c1cncc(-c2cn(C[C@H]3CC[C@@H]([C@@H]4CC[C@H](Cn5cc(-c6cccnc6)nn5)O4)O3)nn2)c1	-12%	?	4%	0%	6%	9%
CCOC(=O)c1cccc(NC(=O)CCC(=O)N2CC(C)Oc3ccc(C)cc32)c1 (stereo unspecified)	23µM*	-26%	?	·	·	0%
COc1ccc(CCCN2CCC(CN3CCNC(=O)C3=O)CC2)cc1OC	?	-3%	-10%	8%	10%	-2%
O=C(NCCN1CCOCC1)c1ccc(Cl)c(S(=O)(=O)N2CCCCC2)c1	-23%	?	-1%	0%	-3%	-31%
Cc1cc(C)nc(N/C=C(\C#N)C(=O)c2cccc(CSc3ccccc3)c2)n1	?	-2%	-6%	·	·	-5%
